Assay outcomes as filed in PubChem.
Luciferase inh = qHTS Assay for Inhibitors of Firefly Luciferase | purified firefly luciferase, luminescence, 8 min | Potency, µM (series often up to 57.1 µM), hits mostly inhibitors | 2.2% of 72,000 active | AID 411, 2009; further: nearly all actives have a fitted effect of over 40% in size
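Firefly luciferase (PKLight detection mix) with 10 uM ATP in pH 7.2 imidazole buffer (KCl, MgCl2, Tween 20, BSA). Compounds tested across a concentration series (qHTS). Luminescence read after 8 min at ambient temperature.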
HEK293 cAMP cs = qHTS Assay for Agonists of the Thyroid Stimulating Hormone Receptor: Activators of Intracellular cAMP Concentrations in Parental HEK 293; parental HEK293 CNG cAMP sensor, membrane potential fluorescence; 2.5% of 73,000 active; Potency, µM (series often up to 57.1 µM), most hits filed as activators; AID 938, 2007; further: nearly all actives have a fitted effect of over 55% in size
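Counterscreen for endogenous-receptor signalling: CNG-channel HEK 293 cells report cAMP rise by membrane depolarization. After 60 min dye equilibration with 100 uM RO 20-1724, compounds incubated 30 min before bottom-read fluorescence at 590 nm.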
PK Bst = Pyruvate Kinase; purified pyruvate kinase, luminescence ATP production; ribose 5-phosphate activator present at AC10; Potency, µM; 1.2% of 51,000 active; in the data active means potency below about 11 µM; inconclusive means mostly about 12 µM to 25 µM;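 the screen sought inhibitors and activators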
ERK AVP inh = qHTS Assay for Inhibitors of the ERK Signaling Pathway using a Homogeneous Screening Assay | AID 995, 2007 | HEK293-V1b, vasopressin-stimulated pERK AlphaScreen | Potency, µM (series often up to 57.5 µM), usual class: inhibitors | 0.99% of 72,000 active; further: nearly all actives have a fitted effect of over 55% in size
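qHTS, compounds titrated on V1b-expressing HEK293 cells. Preincubation 30 min at 37C, vasopressin 25 nM for 5 min, lysis 10 min, bead incubation 5 hr at room temperature.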
Tau fil binding = qHTS Assay for Tau Filament Binding. Microtubule-associated protein tau (Homo sapiens), P10636. recombinant tau filaments, thioflavin S fluorescence, 15 h; filaments grown with octadecylsulfate alongside compound. Potency, µM (doses to about 57.1 µM). 2% of 71,000 active. AID 596, 2007;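 further: actives lower thioflavin S fluorescence by blocking filaments or displacing dye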
Target sequence (P10636 whole entry, looked up): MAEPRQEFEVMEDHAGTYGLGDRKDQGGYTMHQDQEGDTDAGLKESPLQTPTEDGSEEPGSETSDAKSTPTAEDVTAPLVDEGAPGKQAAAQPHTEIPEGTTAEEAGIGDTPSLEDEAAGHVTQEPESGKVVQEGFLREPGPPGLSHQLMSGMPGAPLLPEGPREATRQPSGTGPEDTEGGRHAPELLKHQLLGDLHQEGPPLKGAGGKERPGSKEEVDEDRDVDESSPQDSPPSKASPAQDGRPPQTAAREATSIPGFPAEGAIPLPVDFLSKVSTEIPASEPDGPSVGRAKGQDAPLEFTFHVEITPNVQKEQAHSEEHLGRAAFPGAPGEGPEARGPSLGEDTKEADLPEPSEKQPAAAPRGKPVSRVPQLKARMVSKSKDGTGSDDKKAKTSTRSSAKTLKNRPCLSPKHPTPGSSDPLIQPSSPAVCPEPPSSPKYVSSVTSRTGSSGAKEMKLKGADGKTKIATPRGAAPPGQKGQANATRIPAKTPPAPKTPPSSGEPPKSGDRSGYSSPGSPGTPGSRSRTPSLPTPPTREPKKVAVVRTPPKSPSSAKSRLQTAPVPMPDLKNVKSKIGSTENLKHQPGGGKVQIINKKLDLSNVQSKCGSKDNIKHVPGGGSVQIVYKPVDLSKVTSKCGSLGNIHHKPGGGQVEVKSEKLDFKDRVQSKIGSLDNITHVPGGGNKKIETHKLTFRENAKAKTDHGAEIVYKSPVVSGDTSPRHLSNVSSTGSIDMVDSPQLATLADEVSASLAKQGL
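Quantitative HTS: thioflavine S signal from ODS-induced tau filaments, excited at 450 nm, emission 510 nm. Conditions: 1 uM tau, 30 uM ODS, 15 h at 37 C, pH 7.4.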
TSHR agonist = qHTS Assay for Agonists of the Thyroid Stimulating Hormone Receptor | AID 926, 2007 | Thyrotropin receptor (Homo sapiens), P16473 | HEK293-CNG-TSHR cells (CNG channel as cAMP sensor), membrane potential dye, cAMP | Potency, µM (top dose mostly 57.1 µM), usual class: activators | 0.48% of 73,000 active; active means well fitted activation curve with a large enough effect in the main read-out, with a control signal flat, not every such curve was filed as active; inconclusive means small, poorly fitted or top-dose-only effect, or a change in a side signal; inactive means no such curve, though single readings can be large or run the other way; reference of the percent scale not stated here;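 further: the control signal comes from parental cells without the receptor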
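cAMP rise detected as CNG-channel membrane depolarization by fluorescent dye (emission 590 nm), 30 min after compound, following 60 min dye loading containing 100 uM RO 20-1724 at room temperature. Cells: TSHR/CNG HEK 293, with parental CNG HEK 293 as control.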
Each line names hits and unclear results; the compound was inactive in the other large screens. A selection: hits, their analogues and other compounds. The true share with any hit is near 7.2%. Unless noted, the call rests on the fitted dose curve; in most records, active means well fitted curve in the direction sought with a large enough effect; inconclusive means small, poorly fitted or top-dose-only effect, or another doubt; inactive means no such curve, though single readings can be large; an effect the other way counts as inactive or inconclusive.

Cc1cc(C(=O)CSc2nnc(C3COc4ccccc4O3)n2C)c(C)n1-c1ccc(F)cc1 (stereo not given)	HEK293 cAMP cs 10µM, TSHR agonist inconclusive
O=C(Cn1cnc2c(cnn2-c2ccccc2)c1=O)OCc1ccccc1	HEK293 cAMP cs inconclusive, ERK AVP inh inconclusive, TSHR agonist inconclusive
COC(=O)c1ccc(OC)c(CSc2nnc(COc3ccccc3)o2)c1	HEK293 cAMP cs 13µM, TSHR agonist inconclusive
Cc1nc2ccccc2c2nc3ccccc3n12	none (no result: PK Bst)
COCCCn1c2nc3ccccc3nc2c2c(=O)n(Cc3ccc(Cl)cc3)cnc21	none
CC1(C)Cc2cccc(OCC(=O)O)c2O1	none
Oc1c(/C=N/c2ncn[nH]2)ccc2ccccc12	Tau fil binding 13µM (no result: PK Bst)
CCC1CCCCN1C(=O)Cn1c(=O)oc2ccccc21 (stereo not given)	none
Nc1ccc(N=Nc2ccccc2)c(N)c1	ERK AVP inh inconclusive, Tau fil binding 1.6µM, TSHR agonist inconclusive (no result: Luciferase inh, PK Bst)
c1ccc(Nc2ccccc2Nc2ccccn2)nc1	none
COc1ccc(CNC(=O)C(C#N)c2nc3ccccc3nc2N2CCN(C)CC2)cc1 (stereo not given)	Tau fil binding 3.2µM
Cc1csc(C(C#N)C(=O)c2cc3ccccc3o2)n1 (stereo not given)	Luciferase inh 12.6µM, PK Bst inconclusive
CCOC(=O)c1nnc2cc(-c3ccccc3)nn2c1C	Tau fil binding 16µM (no result: PK Bst)
N#CC(C(=O)NC1CCCCC1)c1nc2ccccc2nc1N1CCOCC1 (stereo not given)	none
COCCCn1c2nc3ccccc3nc2c2c(=O)n(Cc3ccccc3Cl)cnc21	HEK293 cAMP cs 25µM, TSHR agonist inconclusive
COC(=O)C1CCN(c2nc3ccccc3nc2C(C#N)C(=O)NCCc2ccccc2)CC1 (stereo not given)	none (no result: HEK293 cAMP cs, ERK AVP inh, Tau fil binding, TSHR agonist)
O=C1CC(c2ccc3c(c2)OCO3)CN1 (stereo not given)	none
CCOC(=O)C1C(=O)CC(C)(O)C(C(=O)OCC)C1/C=C/c1ccccc1 (stereo not given)	HEK293 cAMP cs 5µM, TSHR agonist inconclusive (no result: PK Bst)
OC1(c2cccc(C(F)(F)F)c2)CCN(c2ncnc3c2[nH]c2ccc(F)cc23)CC1	ERK AVP inh 25.1µM (no result: PK Bst)
CC(C)C[C@@H](CC(=O)N[C@@H](CCC(=O)O)CC(=O)O)NC(=O)[C@@H]1CNCC[C@H]1NC(=O)C[C@H](CCCN)NC(=O)C[C@H](CO)NC(=O)[C@@H]1CNCC[C@H]1N	HEK293 cAMP cs inconclusive, TSHR agonist inconclusive (no result: Luciferase inh, PK Bst, ERK AVP inh)
COc1ccc(-n2nc3cc(C)c(N)c(Br)c3n2)cc1	Luciferase inh 4µM, PK Bst 3.4, ERK AVP inh 32µM, Tau fil binding 20µM
Cc1ccc(C23CC4CC(CC(NC(=O)N5CCN(C)CC5)(C4)C2)C3)cc1	Tau fil binding 16µM
COC(=O)c1cccc(NC(=O)NC2CCCN2S(=O)(=O)c2ccc(Cl)cc2)c1 (stereo not given)	PK Bst 9.5, ERK AVP inh inconclusive (no result: TSHR agonist)
Cc1ccc(S(=O)(=O)N(CC(=O)O)c2ccc(Cl)cc2)cc1	none (no result: Luciferase inh, PK Bst, ERK AVP inh, Tau fil binding)
c1cncc(CNc2nc(-c3ccoc3)nc3ccccc23)c1	ERK AVP inh inconclusive, Tau fil binding inconclusive (no result: PK Bst)
Cn1c(/C(C#N)=C(\O)CN2CCN(Cc3ccccc3)CC2)nc2ccccc21	HEK293 cAMP cs 32µM, TSHR agonist inconclusive
COC(=O)N1CCC2(CC1)CCN(c1ccncc1)CC2	none (no result: PK Bst)
COc1ccc(C(c2nnnn2Cc2ccccc2)N2CCN(c3ccccc3)CC2)cc1 (stereo not given)	HEK293 cAMP cs inconclusive, TSHR agonist inconclusive
COc1ccc(OC)c2[nH]c(=O)c(CCNS(=O)(=O)c3ccc(C)cc3)cc12	PK Bst 2.3
CCOC(=O)C1CCN(c2nc3ccccc3nc2C(C#N)C(=O)OCCOC)CC1 (stereo not given)	PK Bst 2.3 (no result: HEK293 cAMP cs, ERK AVP inh, Tau fil binding, TSHR agonist)
N#C/C(=N\O)c1nc(-c2ccccc2)cs1	none (no result: HEK293 cAMP cs, ERK AVP inh, Tau fil binding, TSHR agonist)
O=C(COC(=O)c1cc(-c2ccco2)nc2ccccc12)NCc1ccc2c(c1)OCO2	HEK293 cAMP cs inconclusive, ERK AVP inh inconclusive, Tau fil binding 13µM, TSHR agonist inconclusive
CCCCNC(=O)c1cc2c(=O)n3cccc(C)c3nc2n(CCN2CCOCC2)c1=N	Tau fil binding inconclusive
COc1ccc(C2=C(N)c3ccccc3C2=O)cc1	Luciferase inh 13µM, HEK293 cAMP cs inconclusive, Tau fil binding inconclusive, TSHR agonist inconclusive (no result: PK Bst)
Cc1ccccc1C(=O)N1CCN(c2ccc(NC(=O)c3ccco3)cc2Cl)CC1	ERK AVP inh 31.6µM
CC1(C)OC(=O)C(=CNc2ccccc2)C(=O)O1	none
NC(=O)c1cc(-c2ccccc2)nc(N2CCOCC2)n1	PK Bst 4
COc1ccc(O[C@H]2C=C[C@@H](c3ccccc3)O[C@H]2COC(=O)CC/C(C)=N\O[C@@H](C)CN2CCCc3nc(C)c(C)cc32)cc1	none (no result: PK Bst, Tau fil binding)
COc1ccc(O)c(/C=c2/sc3nc4cc(C)c(C)cc4n3c2=O)c1	HEK293 cAMP cs 32µM, TSHR agonist inconclusive
CC(C)C[C@@H](CC(=O)N[C@H](CC(=O)N[C@@H]1CCCC[C@H]1C(=O)N[C@H](CC(=O)N[C@@H](CCC(=O)O)CC(=O)O)Cc1ccccc1)C(C)C)NC(=O)[C@@H]1CCCC[C@H]1N	none (no result: Luciferase inh, PK Bst, ERK AVP inh, TSHR agonist)
Cc1ccc(OCC(=O)N2CCCCC2)c(Br)c1	HEK293 cAMP cs inconclusive, TSHR agonist inconclusive
O=c1c2ccccc2cnn1-c1nc2ccccc2s1	Luciferase inh 0.159µM, PK Bst 0.163
CN(C)c1ccc(N=Cc2ccco2)cc1	Luciferase inh 20µM, ERK AVP inh inconclusive, Tau fil binding 13µM (no result: PK Bst)
CCN1c2ccccc2-c2nc3ccccc3n2C1c1cccnc1 (stereo not given)	HEK293 cAMP cs 32µM, TSHR agonist inconclusive
CCn1c(=S)sc2c(=O)n(-c3ccccc3)c(SCC(=O)NCc3ccco3)nc21	HEK293 cAMP cs 20µM, TSHR agonist inconclusive
CC1(C)Oc2cc3c(cc2O1)OC(C)(C)O3	HEK293 cAMP cs 3.2µM, TSHR agonist inconclusive (no result: Luciferase inh, PK Bst, Tau fil binding)
COC(=O)c1ccc(OC)c(CSc2nnc(COc3ccc(Cl)cc3)o2)c1	HEK293 cAMP cs inconclusive, TSHR agonist inconclusive
N=C(N)SCCc1ccc(OCc2ccc([N+](=O)[O-])cc2)cc1	ERK AVP inh inconclusive, Tau fil binding 31.6µM (no result: PK Bst)
COC(=O)c1c(C)n(-c2ccc(OC)cc2)c2ccc(O)cc12	ERK AVP inh 25µM (no result: TSHR agonist)
CCCn1c(C)nc2c(NCCO)nc(C)nc21	none (no result: Luciferase inh, PK Bst)
O=C(N/N=C1/C[C@@H](O)[C@@H](O)[C@@H]2[C@H]3C(=O)N(c4ccc(F)cc4F)C(=O)[C@@H]3CC[C@@H]12)OCc1ccccc1	none (no result: PK Bst, Tau fil binding)
COCCCn1c(=N)c(C(=O)NCc2ccc3c(c2)OCO3)cc2c(=O)n3cccc(C)c3nc21	Tau fil binding 3.2µM
